Hits are enriched below; roughly 19% of the tested compounds scored in any of these assays.
DT40 TDP1 CPT: DT40-hTDP1 cell growth loss with CPT | AID 686979 | Potency, µM (highest dose often 46.2 µM), inactives show top-dose activity change, negative = growth inhibition, hits mostly inhibitors | chicken DT40 Tdp1-/-;hTDP1 cells + 20 nM CPT, ATP luminescence, 48 h | actives 12% (n = 420,000); note: potency is the fitted concentration of half-maximal effect; nearly all actives have a fitted effect of over 55% in size
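Chicken DT40 Tdp1-/- cells stably complemented with human TDP1 were seeded at 400 cells/well in medium containing 20 nM camptothecin, exposed to pin-transferred compounds, and grown at 37 °C for at least 48 hr. Viability was read as ATP luminescence.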
uPA surface inh: inhibitors of cell surface uPA generation; cell surface uPA generation assay, qHTS; actives 0.31% (n = 330,000); AID 540303; Potency, µM (highest dose often 38.3 µM), for the others: at the top dose activity change, negative = inhibition, usual class: inhibitors; active = well fitted inhibition curve with a large enough effect; inconclusive = small, poorly fitted or top-dose-only effect; inactive = no such curve, though single readings can be large or run the other way; tested in mouse RAW 264.7 cells; note: potency is the fitted concentration of half-maximal effect; nearly all actives have a fitted effect of over 55% in size
IL1B secr inh: inhibitors of inflammasome signaling (IL-1 beta secretion); THP-1 LPS/ATP IL-1B secretion, AlphaLISA, 16 h; stronger effect = lower value; activity change, % at 57.5 µM; actives 4.7% (n = 360,000); AID 743279; in the data active = activity change below about -50%; inconclusive = mostly about -30% to -49%
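THP-1 cells pretreated 1 hr with compounds (up to 57.5 uM final), then stimulated with LPS (250 ng/mL final) plus ATP (1.25 mM final); secreted IL-1B measured by AlphaLISA after 16 hr, decreased signal indicating inhibition.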
TDP1 cell noCPT: qHTS for Inhibitors of human tyrosyl-DNA phosphodiesterase 1 (TDP1): qHTS in cells in absence of CPT | Potency, µM (top dose mostly 46.2 µM), without a hit: at the top dose activity change, negative = growth inhibition, most hits filed as inhibitors | DT40 Tdp1-/- hTDP1 cells, no CPT, ATP luminescence, 48 h | actives 15% (n = 420,000) | AID 686978, 2013; note: potency is the fitted concentration of half-maximal effect; nearly all actives have a fitted effect of over 55% in size
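Readout: luminescence from CellTiter-Glo after 30 min in the dark at RT. Cells: DT40 Tdp1-/- with stable hTDP1, 400/well. Exposure: compounds alone, ≥48 hr, 37 °C.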
HT1080NT lethal: kills 2HG-producing HT-1080-NT fibrosarcoma cells; HT-1080-NT fibrosarcoma viability, CellTiter-Glo ATP luminescence, 48 h; Potency, µM (highest dose often 46.1 µM), for inactives: at the highest dose activity, negative = less viability, usual class: cytotoxic; actives 1.6% (n = 360,000);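 note: NT is the 2HG producing partner of a matched IDH1 knockdown line; potency is the fitted concentration of half-maximal effect; 0% = DMSO-treated cells and -100% = media-only wells without cells; nearly all actives have a fitted effect of over 55% in size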
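Toxicity toward the 2HG-producing NT line was scored as %Activity, normalised to DMSO and no-cell wells, from CellTiter-Glo luminescence after 48 hours' treatment.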
HT1080 IDH1KD tx: HT-1080 IDH1 knockdown cell toxicity (counter line). HT-1080 IDH1 knockdown viability, ATP luminescence, 48 h. AID 686971. actives 2% (n = 360,000). Potency, µM (doses to about 46.1 µM), without a hit: at the top dose activity, negative = toxicity, actives largely listed as cytotoxic;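 note: potency is the fitted concentration of half-maximal effect; 0% = DMSO wells and -100% = cell-free medium wells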
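Cytotoxicity counter-line: IDH1KD HT-1080, 48 h, CellTiter-Glo. Curves classed by r2, magnitude and activity.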
Active calls of the source: *; i = inactive; ? = inconclusive; · = no result shown; [ ] = dose if it differs, or a comment. Unless noted, calls come from the whole dose curve; as a rule, active = well fitted curve in the direction sought with a large enough effect; inconclusive = small, poorly fitted or top-dose-only effect, or another doubt; inactive = no such curve, though single readings can be large; an effect the other way counts as inactive or inconclusive. Unless noted, % is set by controls: 0 for no effect and ±100 for the full control effect.

SMILES | DT40 TDP1 CPT | uPA surface inh | IL1B secr inh | TDP1 cell noCPT | HT1080NT lethal | HT1080 IDH1KD tx
COc1cc(OC)c(CN2CCOc3ccc(CN4CCC(O)CC4)cc3C2)c(OC)c1 | ? | · | · | 23µM* | · | ·
[O-][n+]1c2ccccc2[n+]([O-])c2cc(O)ccc21 | 9.2µM* | -10% | 0 | 13µM* | -18% | -20%
COc1cccc(C(=O)Nn2cnnc2)c1OC | -11% | -1% | 9 | 1% | 3% | 9%
CSCC[C@H](NC(=O)[C@H](Cc1ccccc1)n1c(=O)[nH]c2ccccc2c1=O)C(=O)N1CCC[C@H]1C(=O)O | 0% | -3% | 10 | 7% | -2% | 5%
C=CCn1c(=O)/c(=C/c2ccc(Cl)cc2)s/c1=C(\C#N)c1nnc2n1CCCCC2 | 21µM* | -16% | -79* | 6.5µM* | -15% | -1%
COc1ccccc1C(=O)Nn1c(C)nc2ccccc2c1=O | 10µM* | -8% | -6 | ? | 1% | -5%
O=C(/C=C/[C@H]1O[C@@H](n2ccc(=O)[nH]c2=O)[C@H](O)[C@@H]1O)NCc1cccc2ccccc12 | 5% | · | -6 | 21% | 26% | 23%
COc1cc(C2c3c(-c4ccccc4O)n[nH]c3C(=O)N2Cc2ccco2)cc(OC)c1OC (stereo not drawn) | -6% | -12% | 3 | 0% | 1% | -12%
Cc1ccc2c(c1)N(C(=O)N1CCC(C(=O)NCc3cccs3)CC1)CC(C)O2 (stereo not drawn) | ? | · | · | 18µM* | · | ·
CC(=O)c1c(C)n(CC(=O)NCc2ccc3c(c2)OCO3)c2ccccc12 | 13µM* | -13% | -5 | 14µM* | ? | -24%
O=C(c1ccc2ccccc2c1)N1CCN(c2ccc(C(F)(F)F)cn2)CC1 | -3% | 0% | 4 | ? | -15% | -19%
COC(=O)C1=C(C(=O)OC)N2C=CC=CC2(C)C(C(=O)OC)=C1C(=O)OC (stereo not drawn) | -11% | 1% | 2 | -14% | 12% | 7%
CC(C)=CCC[C@H](C)C[C@@H]1Cc2[nH][nH]c(=O)c2[C@H](c2ccc(Cl)cc2)O1 | ? | · | 1 | ? | -1% | 1%
O=C(NNS(=O)(=O)c1ccc(C(F)(F)F)cc1)c1cnn(-c2ccccc2)c1C(F)(F)F | -19% | 7% | 0 | -14% | 4% | 1%
Cc1oc(-c2ccc(Cl)cc2)nc1CN1CCCC(C(=O)NCc2ccco2)C1 (stereo not drawn) | ? | -11% | -51* | 23µM* | 0% | -14%
CC(=O)N1c2ccccc2CC1C(=O)N1CCN(c2ccccc2)CC1 (stereo not drawn) | -2% | · | · | -14% | · | ·
COc1ccccc1NC(=O)CSc1nc2ccccc2c2nc(-c3ccccc3)nn12 | -10% | · | · | -1% | · | ·
COc1ccc2c(c1)CC(C)C/C2=N\NC(=O)c1ccco1 (stereo not drawn) | 0% | 7% | -5 | ? | 1% | -8%
CCN(CC)S(=O)(=O)c1ccc(N2CCCCC2)c(NC(=O)C2CCN(C(=O)c3ccc(F)cc3)CC2)c1 | ? | 1% | ? | 23µM* | 1% | -12%
CCN(CC)C(=O)/C(=C/c1cn(S(=O)(=O)N(C)C)c2ccccc12)NC(=O)c1ccc(OC)cc1 | ? | 3% | 5 | 21µM* | ? | ?
Cc1ccc(-n2nnnc2CNC(=O)c2ccc(Br)o2)cc1C | -8% | 3% | 4 | 18% | 4% | 3%
COC(=O)[C@H]1C[C@@]2(O)CN(S(=O)(=O)c3ccc(C)cc3)C[C@@]2(OC(=O)NCc2ccccc2)C[C@H]1C(=O)OC | ? | · | 2 | ? | 11% | 4%
CCN(CC)S(=O)(=O)c1cccc(C(=O)NCC(c2ccccc2)N(C)C)c1 (stereo not drawn) | 5% | 1% | -21 | -6% | 2% | 2%
CCCCN1C2CCCC1CC(NC(=O)c1cccc(OC)c1)C2 (stereo not drawn) | -3% | 1% | -6 | -4% | 0% | 18%
Cc1ccnc(NC(=O)CCC2CCCCC2)c1 | -28% | -5% | -7 | -21% | 4% | 2%
SMILES | DT40 TDP1 CPT | uPA surface inh | IL1B secr inh | TDP1 cell noCPT | HT1080NT lethal | HT1080 IDH1KD tx
CC1C/C(=N/NC(=O)c2cccc(F)c2)c2ccc(O)cc2C1 (stereo not drawn) | 22µM* | · | -2 | ? | 9% | 5%
COc1ccc(NC(=O)c2sccc2SCc2cccc(C(F)(F)F)c2)cc1 | ? | -2% | -20 | ? | ? | 8.9µM*
Cc1cc2nc(CCN(Cc3cccnc3)C(=S)Nc3ccccc3)[nH]c2cc1C | -28% | 11% | -50* | ? | 0% | -24%
COc1cc(OC)c(NC(=O)CC(C)S(=O)(=O)c2ccc3c(c2)NC(=O)CO3)cc1Cl (stereo not drawn) | 13% | · | · | -7% | · | ·
CC(=O)O[C@H]1CC(C)(C)C(=C=C/C(C)=C/C=C/C(C)=C/C=C/C=C(C)/C=C/C=C(\C)C(=O)C[C@@]23O[C@]2(C)C[C@@H](O)CC3(C)C)[C@](C)(O)C1 | 26µM* | ? | -63* | ? | -9% | -19%
CC1(C)SC(=S)N(/N=C/c2ccc(O)cc2)C1N(O)C(=O)Nc1ccc([N+](=O)[O-])cc1 (stereo not drawn) | 23µM* | -1% | -6 | ? | ? | ?
Cc1csc2nc(COc3ccccc3NC(=O)c3ccco3)cc(=O)n12 | 9% | · | · | ? | · | ·
C=C(CCO)C1=CCN(S(=O)C(C)(C)C)[C@@H]1CCO (stereo partly drawn) | -3% | 11% | 12 | -4% | -1% | -1%
O=C(Nc1cccc(C(F)(F)F)c1)OCCN1CCN(Cc2ccccc2)CCC1=O | 21µM* | 10% | -17 | ? | -2% | 0%
Cc1ccc(C)c(NC(=O)c2cccc(Oc3ccc([N+](=O)[O-])cc3Cl)c2)c1 | ? | ? | ? | 16µM* | -5% | -4%
CCC1CN(CCNC(=O)c2ccc(N3CCOCC3)cc2)Cc2cc(OC)ccc2O1 (stereo not drawn) | -16% | · | · | -29% | · | ·
CCCN(CCC)C(=S)NC(=O)c1ccc(Cl)cc1Cl | 18µM* | -20% | 30 | ? | 3.2µM* | 2.5µM*
c1ccc2c(c1)OCCOCCOCCOCCOc1ccccc1OCCOCCOCCO2 | 15µM* | -6% | -4 | 18µM* | -6% | -18%
O=C(Nc1ccc2nc(-c3ccc4nc[nH]c4c3)[nH]c2c1)c1cccs1 | -25% | 5% | -21 | ? | -20% | -27%
Cc1ccc(O)c(N=Nc2ccccc2)n1 | 2.9µM* | ? | -25 | 16µM* | ? | -7%
CCCNC(=O)c1ccc(N2CCC3(CC2)CC(c2cccc(Br)c2)=NO3)c(NC(=O)c2ccccc2)c1 | ? | 11% | -10 | 23µM* | -6% | -11%
CCOc1ccc(Oc2ccc(NS(=O)(=O)c3ccc(CCC(=O)O)cc3)cc2)cc1 | -12% | · | 19 | ? | 0% | -7%
C=CCn1c(SCc2cc(C(C)=O)ccc2OCC)nc2ccccc2c1=O | 1.6µM* | -9% | 51 | 0.82µM* | ? | 2.3µM*
O=C(Nc1cccc(Cl)c1)C1CCN(S(=O)(=O)Cc2ccccc2)CC1 | -7% | · | · | ? | · | ·
